The campaign covered roughly 5,500 compounds. About 2,000 (36%) were called active. Inconclusive results (about 18%) are left out. Cut-off read from the data, not from the text of the source: active = normalized growth mostly below about 0.91 (no sharp cut-off); inconclusive = no clear call, values can overlap the other calls; inactive = mostly above about 0.92. This is one part of the list.
Experiment: chemical genetic growth profiling, strain panel (AID 1159580);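 note: tested at 20 µM; growth read once vehicle control cultures reached saturation at 30 °C; 1 = growth at the plate median or of vehicle wells; lower values mean less growth of the strain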
Details: growth OD
[1] = S. cerevisiae deletion strains, locus YAL040C, strain CLN3, stronger effect = lower value
[2] = S. cerevisiae deletion strains, locus YDR363W, strain ESC2, stronger effect = lower value
[3] = S. cerevisiae deletion strains, locus YER002W, strain NOP16, stronger effect = lower value
[4] = S. cerevisiae deletion strains, locus YGR078C, strain PAC10, stronger effect = lower value
[5] = S. cerevisiae deletion strains, locus YJR075W, strain HOC1, stronger effect = lower value
[6] = S. cerevisiae deletion strains, locus YNL153C, strain GIM3, stronger effect = lower value
[7] = S. cerevisiae deletion strains, locus YNL175C, strain NOP13, stronger effect = lower value
[8] = S. cerevisiae deletion strains, locus YNL197C, strain WHI3, stronger effect = lower value
[9] = S. cerevisiae deletion strains, locus YNL224C, strain SQS1, stronger effect = lower value
[10] = S. cerevisiae deletion strains, locus YOR083W, strain WHI5 (second series), stronger effect = lower value
[11] = S. cerevisiae deletion strains, locus YPL241C, strain CIN2, stronger effect = lower value
[12] = S. cerevisiae deletion strains, locus YAL013W, strain DEP1, stronger effect = lower value
[13] = S. cerevisiae deletion strains, locus YMR263W, strain SAP30, stronger effect = lower value
[14] = S. cerevisiae deletion strains, locus YPL055C, strain LGE1, stronger effect = lower value

Measured: normalized growth

COc1cc2c(cc1OC)-c1cc(=Nc3c(C)cc(C)cc3C)n(C)c(=O)n1CC2
inactive: [1] 0.995 | S. cerevisiae deletion strains, locus YCL061C, strain MRC1 (second series), stronger effect = lower value 0.998 | [2] 1 | [3] 1.02 | [4] 1.01 | [5] 0.97 | S. cerevisiae deletion strains, locus YMR307W, strain GAS1, stronger effect = lower value 0.998 | [6] 0.999 | [7] 0.996 | [8] 1.01 | [9] 1.01 | [10] 1.02 | [11] 0.993

c1cc(C2CCCCC2)ccc1C1CCCCC1
inactive: [12] 1.01 | S. cerevisiae deletion strains, locus YBR229C, strain ROT2, stronger effect = lower value 1 | S. cerevisiae deletion strains, locus YCL061C, strain MRC1, stronger effect = lower value 0.965 | S. cerevisiae deletion strains, locus YDL101C, strain DUN1, stronger effect = lower value 0.968 | S. cerevisiae deletion strains, locus YDR150W, strain NUM1, stronger effect = lower value 0.958 | S. cerevisiae deletion strains, locus YEL061C, strain CIN8, stronger effect = lower value 1.01 | [4] 0.982 | S. cerevisiae deletion strains, locus YHR030C, strain SLT2, stronger effect = lower value 0.878 | S. cerevisiae deletion strains, locus YHR087W, strain rtc3, stronger effect = lower value 1.04 | S. cerevisiae deletion strains, locus YJR043C, strain POL32, stronger effect = lower value 1 | [5] 1.03 | S. cerevisiae deletion strains, locus YLR039C, strain RIC1, stronger effect = lower value 1.05 | S. cerevisiae deletion strains, locus YLR058C, strain SHM2 (second series), stronger effect = lower value 1.02 | S. cerevisiae deletion strains, locus YLR085C, strain ARP6, stronger effect = lower value 1.04 | S. cerevisiae deletion strains, locus YLR262C, strain YPT6, stronger effect = lower value 1.04 | S. cerevisiae deletion strains, locus YML094W, strain GIM5, stronger effect = lower value 1.02 | S. cerevisiae deletion strains, locus YMR219W, strain ESC1, stronger effect = lower value 1.04 | [13] 1 | [6] 0.983 | S. cerevisiae deletion strains, locus YNL298W, strain CLA4 (second series), stronger effect = lower value 0.987 | S. cerevisiae deletion strains, locus YNL322C, strain KRE1, stronger effect = lower value 1.01 | S. cerevisiae deletion strains, locus YNR030W, strain Alg12, stronger effect = lower value 0.967 | S. cerevisiae deletion strains, locus YOL006C, strain TOP1, stronger effect = lower value 0.893 | [14] 1.05 | [11] 1 | S. cerevisiae deletion strains, locus YPR135W, strain CTF4, stronger effect = lower value 1.05 | S. cerevisiae strains, strain wild type, stronger effect = lower value 0.973

CC(=O)NBr
inactive: [12] 1.02 | [1] 0.995 | [2] 1.01 | [3] 1.01 | [4] 1.01 | [13] 1 | S. cerevisiae deletion strains, locus YNL128W, strain TEP1, stronger effect = lower value 1.01 | [7] 1.01 | [8] 0.997 | [9] 1.01 | [10] 1.01 | [14] 0.999
